Experimental data published in the supplement of paper PMC6555819.

Key:
Test in all cases: PBM binding z-score (relative to random genomic background probes); higher = stronger binding; sequences stand for … in GC…GCGATTGACAGCGTAGAATGAAGG
[1] = test system: RARb homodimer (NR concentration 270 nM)
In short: (§1)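 Binding z-scores were set against random background probes. The data came from custom Agilent 4×180K protein-binding microarrays carrying double-stranded probes with 34-nt variable regions, incubated 1 h with ligand-free nuclear receptor dimers. Partner-specific antibodies detected binding, and scanned fluorescence was regression-normalized.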

[2] = test system: RARg:RXRa (NR concentration 270 nM, RXRa partner concentration 90 nM)
In short: as §1

[3] = test system: RARg homodimer (NR concentration 270 nM)
In short: as §1

[4] = test system: RXRa DBDmut IVT, anti-RXR (DBD mutation: RXRa K156A/R161A, NR concentration 90 nM)
In short: as §1

[5] = test system: RXRa homodimer (NR concentration 180 nM)
In short: as §1

[6] = test system: THRa:RXRa (NR concentration 90 nM, RXRa partner concentration 90 nM)
In short: as §1

[7] = test system: THRa homodimer (NR concentration 90 nM)
In short: as §1

[8] = test system: VDR homodimer (NR concentration 270 nM)
In short: as §1

Sequence | PBM binding z-score [1] | PBM binding z-score [2] | PBM binding z-score [3] | PBM binding z-score [4] | PBM binding z-score [5] | PBM binding z-score [6] | PBM binding z-score [7] | PBM binding z-score [8]
CCGAGTAGGTTATGTGGCATTCAGGCAACGGTGA | 0.908 | 0.273 | 0.223 | 0.434 | 0.208 | 0.162 | 0.415 | 0.153
CGTCCAAGGTCATAGGAGGTCAGTTAAGACAGAT | 5.16 | 6.57 | 7.05 | 4.09 | 6.19 | 5.3 | 3 | 4.11
ACTATTAGTTGTGACGAGGGCAACCGATAGGTTG | 1.21 | 0.579 | 0.719 | 0.601 | 0.491 | 1.32 | 0.209 | 0.862
CAAACTAGGTCAAAGGTCATAGTCGAGCCAACCA | 5.28 | 8.65 | 6.91 | 2.92 | 10.3 | 4.84 | 1.91 | 3.55
AGAATGAGGTGATACGTAGATCAGGGAAGAAAGT | 0.297 | 0.451 | 0.546 | -0.351 | 0.719 | 1.57 | 0.357 | -0.382
ATCTCTAGGTAAAGTCCAGTGAAAGATCGATAGA | 0.254 | 0.207 | 0.536 | 0.396 | -0.0378 | 0.245 | 0.0822 | 0.0331
CAAACTAGGTCAAGGACAAAGTCGGTTTGTGCCA | 3.2 | 3.97 | 4.91 | 1.39 | 2.52 | 3.58 | 2.25 | 0.988
ACTAGCAGGCCAAGGGTCCCTCAAGATTAGTCCG | 0.0685 | -0.0773 | -0.0696 | -0.495 | -0.0168 | -0.255 | -0.726 | -0.484
TAGCCTAGGTCAGATCGGACCAGTATACGCTATA | 1.86 | 2.7 | 3.46 | -0.00524 | 1.46 | 2.55 | -0.155 | -0.597
TCATATAGGTCAATGCTAGGTGAAAGTCCGATCT | 3.86 | 5.46 | 5.11 | 2.09 | 4.2 | 3.7 | 0.903 | 0.879
TAGCCTAGGTCAGTTCGGGCCAGTATACGCTATA | 2.51 | 2.29 | 3.3 | 0.0401 | 0.716 | 4.04 | 0.352 | 0.242
GTAACGAGGGCAAGTTGATAGCAGAGTTTGATGG | 1.71 | 1.66 | 1.86 | 2.07 | 0.851 | 1.36 | 0.0846 | 2.23
CCTACTGGGCCAAAGCTCATTGATTCCAATGCTC | -0.417 | -0.161 | -0.172 | -0.0907 | -0.521 | -0.58 | -0.358 | -0.874
ATCTCTAGGTAACCAAGTTCAGTGAATGCCGAAC | 1.52 | 0.894 | 0.853 | 0.991 | 0.572 | 1.6 | 0.96 | 2.99
GCTGACAGGTGAAACGCAGGTAACTCAGGGTGGC | 0.252 | 0.825 | 0.362 | -0.702 | 0.505 | 1.27 | -0.547 | -0.647
AGTCAAAGTTCATCCAGGTAACGTAAGATATGCT | 3.81 | 5.56 | 5.81 | 4.61 | 4.49 | 3.57 | 0.915 | 5.17
ATACCAAGGGGATCGTGAGGTCGTTGATACTAAC | 1.03 | 0.522 | 0.278 | 0.533 | 0.933 | 2.89 | 1.66 | 2.27
AGTCAAAGTTCACTAGGTAATGTAAGATTCAGCT | 3.71 | 4.84 | 5.6 | 4.39 | 3.73 | 1.91 | -0.139 | 3.81
ACTCGGAGAACAAAGGTCAGAGCTACGCCAGTGA | 4.39 | 4.46 | 3.88 | 0.505 | 4.55 | 2.76 | 0.0239 | 0.553
TCTTGTAGATCAAGCAGGTTAAGGAAGCCTGAGT | 0.203 | 0.0317 | -0.28 | 0.415 | 0.299 | 0.262 | -0.359 | 0.166
TCTGTTAGGTCAACGATGGTCAGCTAATCTGCTA | 3.65 | 4.38 | 4.93 | 1.61 | 3.2 | 3.73 | 2.76 | 0.727
CAAACTAGGTCACAGAGGTCAAAGCCCGTGCGTA | 5.57 | 7.25 | 7.63 | 3.22 | 7.75 | 4.82 | 2.99 | 6.06
CATACAGGGTCAGCTAGCCCAGAGTAGGGACGGC | 3.08 | 4.59 | 4.82 | 1.69 | 4.46 | 2.82 | 0.68 | 0.999
CCTAGTGGGCCAAAAAGGTCATTGATGCCGATAA | 4.28 | 4.7 | 4.5 | 0.794 | 4.79 | 2.71 | 0.434 | 2.66
TCATATCGGTAAAGGTGAAAGTCGAACGATATGA | 1.32 | 1.5 | 1.16 | 0.447 | 1.95 | 1.19 | -0.551 | -0.566
TGAATGAGGTTAACGATCAGGGAACGTGGCGTCG | 0.791 | 1.96 | 1.19 | 0.898 | 2.81 | 2.52 | 0.403 | 0.222

Sequence | PBM binding z-score [1] | PBM binding z-score [2] | PBM binding z-score [3] | PBM binding z-score [4] | PBM binding z-score [5] | PBM binding z-score [6] | PBM binding z-score [7] | PBM binding z-score [8]
CCTGCTAGGGCAATGGTCAGCTAAAGCAGCTCGC | 0.431 | 0.176 | 0.604 | -0.414 | -0.159 | -0.164 | -0.86 | -0.814
TCATATAGGTAAACTGGTGAAAGTCCGTAAGTTA | 0.366 | 0.0786 | -0.0648 | 1.19 | 0.361 | 0.34 | 0.281 | 0.358
AGTCAAACTTCATCTAGGTAACGTAAGATATGCT | -0.47 | -0.19 | 0.544 | 0.281 | 0.109 | 0.484 | 0.329 | -0.372
GCGACTGGGGCATCAGCACGTTACCATAACTTAA | 0.000503 | 0.0207 | 0.311 | 0.239 | 0.0852 | -0.219 | -0.089 | -0.335
CAAACTAGGTCAAAGGTCTAAGTCGAGCCAACCA | 2.9 | 4.76 | 4.45 | 1.96 | 4.93 | 3 | 0.688 | 1.09
ATCTCTAGGTAAGTCTCAGTTCAGTGAAGAACGC | 1.02 | 0.158 | 0.271 | 0.813 | 0.0582 | 1.07 | 1.23 | 1.72
CCTGCTAGGTCATTGGTCAGCTAAAGCAGCTCGC | 3.25 | 3.88 | 4.43 | 3.02 | 2.61 | 2.79 | 1.24 | 1.27
GTACCAAGGTGAAGAGGTCGTTGATGAGTAGGCG | 2.46 | 3.26 | 1.79 | 0.608 | 2.65 | 2.47 | 1.09 | 2.21
GCTGCTAGGTCTACTGATGGTCAGCTAAAGCTCG | -0.175 | -0.238 | -0.555 | 0.147 | -0.738 | -0.635 | -0.572 | -0.893
CCTACTGGGCCACGAAAGGTCATTTATTCAGTGA | 4.32 | 4.41 | 4.2 | 0.751 | 4.96 | 3.5 | 0.944 | 2.76
GGCACGAGGGCATTCGAGTTGATAGCATGGCGAT | 0.614 | 1.04 | 1.53 | 3.11 | 0.455 | 3.42 | -0.251 | 3.45
TAGCCTAGGTCATGCGGGCCAGGATAGTGTCGGC | 3.1 | 3.77 | 4.7 | 0.23 | 2.94 | 3.06 | 0.933 | 0.706
CCAACTGGGGCAAGGTTACCATAACGCACAGCCA | 1.51 | 0.917 | 1.56 | -0.0848 | 1.13 | 1.4 | 0.42 | -0.0492
CCTACTGGTCCAAAGGTCATTGATTCCAATGCTC | 4.86 | 5.09 | 4.49 | 2.23 | 5.45 | 3.31 | 1.49 | 2.58
CCTCGGTGGACAACAGGAGGTCAGAGCTGCCAGA | 2.99 | 2.06 | 1.73 | -0.87 | 1.64 | 1.97 | 0.341 | 0.396
ACTAGCAGGCCAAGTTTGGGGCACTCAAACAAAG | 0.455 | 0.443 | 0.463 | -0.0962 | -0.356 | 0.348 | -0.409 | -0.166
ACTATAAGTTGAGACGAGGGCAACCGATAGGTTG | 1.57 | 1.19 | 1.21 | 0.723 | 0.925 | 3.73 | 0.194 | 1.39
ATCTCTAGGTGAGACTCAGTTCAGTGAAGAACGC | 0.564 | 0.527 | 0.376 | 0.062 | 0.00106 | 0.954 | 0.42 | 0.761
ATCTCTAGGTGACAAGTTCAGTGAAAGAGAGGAC | 2.34 | 2.03 | 1.82 | 0.449 | 1.09 | 1.71 | 0.652 | 2.05
CCTAGCAGGCCAGGGTCACTCTAGCATTTCGCTT | 2.58 | 2.69 | 2.31 | 0.701 | 2.88 | 2.56 | 0.876 | 1.14
TATACAGGGTCAACGGCCAGAGTACGAATGTCGA | 3.43 | 5.83 | 5.47 | 2.75 | 6.28 | 3.46 | 1.05 | 2.95
CCTATTAGTTGACCATTAGGGCAACCGAAGCTCG | 1.68 | 0.667 | 0.891 | 0.456 | 0.374 | 0.945 | 0.78 | 0.844
CAAACTAGGTCAAAGGACAAAGTCGAGCCAACCA | 3.11 | 4.32 | 4.77 | 1.7 | 3.31 | 2.92 | 0.809 | 0.753
ATACCAAGGTGATCGTGAGGTCGTTCATACTAAC | 1.73 | 2.21 | 0.992 | 0.992 | 1.58 | 3.38 | 2.71 | 3.68
TTACCAAGGTGAGAGGTCGTTGATGCACGCCTTG | 1.97 | 2.58 | 1.3 | 0.404 | 3.24 | 2.6 | 1.11 | 1.66
CGTCCAAGGTCAAAGATCAGTGAAGAGATGACGG | 3.86 | 6.12 | 6.48 | 3.73 | 6.79 | 3.85 | 1.87 | 2.6
